Source: PubChem
Sampled rows, rich in hits. Any-hit rate of the full collection: about 8.1%.
NOMO-1 viab: NOMO-1 AML cell viability reduction, primary screen, STK33 inhibitor project, CellTiter-Glo luminescence; inhibition, % (concentration not given with the values); 37,000 tested, 7.5% active; NOMO-1 AML viability, 72 h; in the data active = inhibition above about 80%
Shh pathway inh: Hedgehog pathway signaling inhibitors, primary screen, luminescence, Shh-LIGHT2 cells, Gli-luciferase; Shh-LIGHT2 Gli-luciferase reporter, 30 h; inhibition, % (concentration not given with the values); 22,000 tested, 2.1% active; AID 2313, 2010;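 active = mean inhibition across valid replicates above about 65%, limit read from the data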;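 note: pathway switched on by Shh-conditioned medium diluted 1 in 25 in low serum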
MITF inh: inhibitors of MITF, primary screen, MITF inhibitor project, cell-based, luminescence; TRPM1 promoter luciferase, 24 h; inhibition, % (no concentration beside the values); 37,000 tested, 0.28% active; AID 2240, 2010; in the data active = inhibition above about 85%;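 note: human melanocyte line stably carrying TRPM1 promoter luciferase reporter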
* hit, by the source's call; ? = inconclusive; . = not tested or not shown.

SMILES | NOMO-1 viab | Shh pathway inh | MITF inh
COc1ccc(NC(=O)CNC(=O)c2ccccc2F)cc1Cl | 17.7 | . | -13.8
Oc1c(C(Nc2cccnc2)c2ccccc2F)ccc2cccnc12 (stereo not given) | 115.7* | . | 58.6
CC#CCc1cc2ccccc2c(=O)o1 | 21.2 | -0.3 | -6.3
CCOc1ccc2[nH]c(C)c(CCC(C)=O)c(=O)c2c1 | -10.4 | . | -16.3
O=C(C1CCCO1)N1N=C(c2c(-c3ccccc3)c3cc(Cl)ccc3[nH]c2=O)CC1c1ccco1 (stereo not given) | 92.8* | . | 7.6
C[C@@H]1CN([C@H](C)CO)C(=O)c2cc(NC(=O)Nc3ccc4c(c3)OCO4)ccc2O[C@H]1CN(C)Cc1ccc(C(=O)O)cc1 | 29.8 | . | 3.0
COc1ccc(OC)c(-n2c(CNC3CCN(Cc4ccccc4)CC3)nc3ccccc3c2=O)c1 | 90.5* | . | 4.1
N#Cc1ccccc1CSc1nnc(Cc2cccc3ccccc23)n1-c1ccccc1 | 11.0 | . | 31.4
COc1cccc(-c2cc(=O)c3ccccc3o2)c1N | 64.3 | -122.3 | -15.5
COc1ccc(S(=O)(=O)Nc2ccc3c(c2)C(=O)N([C@H](C)CO)C[C@H](C)[C@@H](CN(C)C(=O)Nc2ccc(F)cc2)OCCCC[C@@H](C)O3)cc1 | 21.8 | 74.1* | 10.5
COc1ccccc1-c1cc(C(F)(F)F)nc(S(=O)(=O)CCCC(=O)N2CCOCC2)n1 | 135.9* | . | 60.1
COc1ccc(C(=O)CSc2ncn(-c3ccccc3)n2)cc1OC | 6.4 | . | 5.4
Cc1ccccc1OCC(O)Cn1c2ccccc2c2ccccc21 (stereo not given) | -30.2 | -9.5 | 48.8
COC(=O)c1cc(OC)c(OC)cc1NC(=O)COc1cc(Cl)c(Cl)cc1Cl | ? | . | 15.2
Cc1ccc(S(=O)(=O)Nc2ccc3c(c2)CC(=O)N([C@H](C)CO)C[C@@H](C)[C@@H](CN(C)Cc2ccc(Cl)c(Cl)c2)O3)cc1 | 116.3* | 35.2 | 25.7
Cc1ccc(-c2nnc(SCC(=O)Nc3ccc(Br)c(C)c3C)o2)cc1 | 21.8 | . | 47.8
C[C@H](CO)N1C[C@H](C)[C@H](CN(C)Cc2ccc(C(=O)Nc3ccccc3N)cc2)Oc2ccc(NS(=O)(=O)c3ccc(F)cc3)cc2C1=O | 109.3* | . | 23.2
C[C@@H]1CN([C@H](C)CO)C(=O)Cc2cc(NC(=O)C3CC3)ccc2O[C@@H]1CN(C)Cc1ccc(C(=O)Nc2ccccc2N)cc1 | 64.9 | . | 11.1
COC(=O)C1=COC(O[C@@H]2O[C@H](CO)[C@@H](O)[C@H](O)[C@H]2O)[C@@H]2[C@@](C)(O)CC[C@]12O (stereo not given in full) | 29.5 | 12.1 | 0.9
C[C@H]1CN([C@@H](C)CO)C(=O)c2cccc(NC(=O)Nc3ccc4c(c3)OCO4)c2O[C@H]1CN(C)Cc1ccc(C(F)(F)F)cc1 | 15.0 | -53.7 | -2.6
C[C@H]1CC[C@@H]2[C@@H](C(=O)c3c(O)c([C@]4(O)CC[C@@H](O)[C@H]5O[C@H]54)cn(O)c3=O)[C@@H](C)C=C[C@H]2C1 | 120.0* | 93.9* | 66.6
COc1ccc(-c2nc(SCC(=O)Nc3ccc(Br)c(Cl)c3)n[nH]2)cc1 | 1.4 | . | 24.1
N#C/C(=C\c1ccc(O)c(O)c1)C(=O)c1ccc(O)c(O)c1 | 45.6 | 39.8 | -3.0
C[C@H]1CN([C@@H](C)CO)C(=O)Cc2cc(NC(=O)NC3CCCCC3)ccc2O[C@H]1CN(C)S(=O)(=O)c1ccc(Cl)cc1 | 128.4* | -43.2 | 44.7
C/C=C(/C)C(=O)O[C@H]1C=C(CO)C(=O)[C@H](OC(=O)/C(C)=C/CO)[C@H]1C(C)C | 122.3* | 46.2 | 106.2*
SMILES | NOMO-1 viab | Shh pathway inh | MITF inh
COc1ccc(CN(C)C[C@@H]2Oc3ccc(NC(=O)Nc4cccc5ccccc45)cc3C(=O)N([C@@H](C)CO)C[C@H]2C)cc1 | 25.9 | -7.7 | 10.5
COc1ccc(NC(=O)Nc2ccc3c(c2)CC(=O)N([C@H](C)CO)C[C@H](C)[C@H](CN(C)S(=O)(=O)c2ccc(Cl)cc2)O3)cc1 | 122.5* | -72.8 | 38.4
O=C(CSc1nnc(-c2ccc(Cl)cc2)n1-c1ccc(F)cc1)Nc1ccccc1F | -6.4 | . | -14.3
Cc1cccc(NC(=O)c2ccccc2NC(=O)COc2ccccc2)c1C | 35.3 | . | 2.5
Nc1ncnc2c1[nH]c(=S)n2CCOc1cccc2ccccc12 | ? | . | -3.9
O=C1CC(c2ccccc2)Oc2ccccc21 (stereo not given) | -3.9 | -30.3 | -4.0
COc1ccc(NC(=O)c2ccc3c(=O)n(Cc4ccco4)c(=S)[nH]c3c2)cc1OC | 16.3 | 77.2* | 5.1
CSc1ccccc1NC(=O)C(C)N(c1ccccc1)S(C)(=O)=O (stereo not given) | 6.8 | . | -2.4
C[C@H](CO)N1C[C@H](C)[C@@H](CN(C)Cc2ccc(-c3ccccc3)cc2)Oc2c(NC(=O)CCCCCC(=O)Nc3ccccc3N)cccc2C1=O | 125.0* | . | 28.0
C[C@H]1CN([C@@H](C)CO)C(=O)Cc2cc(NS(=O)(=O)c3ccc(Cl)cc3)ccc2O[C@@H]1CN(C)Cc1ccc(Cl)c(Cl)c1 | 84.1* | 39.9 | 27.2
C=C1C(=O)O[C@@H]2/C=C(/C)[C@H](O)CC(=O)[C@](C)(O)C[C@@H](OC(=O)/C(C)=C/C)[C@@H]12 | . | 36.7 | .
O=C(COc1ccc(Cl)cc1Cl)Nc1c[nH]c(=O)[nH]c1=O | -16.8 | . | -3.8
C[C@H](CO)N1C[C@H](C)[C@@H](CN(C)C(=O)Nc2ccc(C(F)(F)F)cc2)Oc2ccc(NC(=O)Nc3ccccc3)cc2C1=O | 2.1 | -31.3 | -1.4
N#CCCN(CCC#N)C(=O)c1cc(-c2ccccc2)nc2ccccc12 | 17.3 | . | -6.0
Cc1ccc(NC(=O)CC2NC3CCCCC3NC2=O)cc1Cl (stereo not given) | -15.0 | . | -4.5
COC(=O)c1ccc(C(=O)OC)c(NC(=O)COc2cc(C)c(C)cc2C)c1 | 24.2 | . | 16.1
C[C@@H]1CN([C@H](C)CO)C(=O)Cc2cc(NC(=O)Nc3ccccc3)ccc2O[C@@H]1CN(C)Cc1ccc(Oc2ccccc2)cc1 | 115.2* | 42.1 | 31.6
Cc1ccc2nc(S/C=C/C(=O)c3ccccc3)[nH]c2c1 | 122.8* | 47.7 | 69.2
Cc1nnc(SCC(=O)Nc2ccc(Br)c(C)c2C)s1 | 24.2 | . | -33.0
COc1ccc(CN(C)C[C@@H]2Oc3c(NC(=O)Nc4ccc(C(F)(F)F)cc4)cccc3C(=O)N([C@H](C)CO)C[C@H]2C)cc1 | 104.5* | 33.8 | 46.3
C=C1[C@@H]2CC[C@H]3[C@]4(C)C[C@H](O)C[C@@H](C(=O)OC)[C@H]4CC[C@]3(C2)[C@H]1O | 9.7 | -20.6 | 15.9
CCn1c(SCC(=O)Nc2cccc(C)c2C)nnc1-c1ccc(Cl)c(Cl)c1 | -11.5 | . | -4.4
O=C(Cn1cc(C(=O)C2CC2)c2ccccc21)Nc1ccccc1C(F)(F)F | -0.2 | . | 11.4
COC(=O)c1cc(NC(=O)C(C)N(c2ccc(C)cc2)S(C)(=O)=O)ccc1Cl (stereo not given) | 38.1 | . | 9.9
Cc1ccccc1C(=O)Nc1ccc(OCC(=O)O)cc1 | 7.6 | . | 4.2
